Assay results from PubChem BioAssay (Tox21).
Where “and” joins values, the source holds several entries; their conditions need not be identical. Identical values can stand only once. Records with an inconclusive call do not appear. Where a call stands in place of a potency, no number is given. Calls of active or inactive are those of the source. Unless noted, calls follow the shape of the full dose curve.

Experiments:
[1] = biological target: Peroxisome proliferator-activated receptor delta (Homo sapiens) (UniProt Q03181); test: qHTS assay to identify small molecule agonists of the peroxisome proliferator-activated receptor delta (PPARd) signaling pathway (AID 743212)
Method in brief: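 Cells expressing a UAS-driven beta-lactamase reporter (PPARd-bla HEK293H) were given test compounds after a 5 h settle and kept at 37 C. Reporter activity was then measured as FRET fluorescence using LiveBLAzer B/G substrate.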

[2] = qHTS assay to identify small molecule antagonists of the peroxisome proliferator-activated receptor delta (PPARd) signaling pathway - cell viability counter screen (AID 743213; active = well fitted curve in the direction sought with a large enough effect in the repeat runs; an effect the other way counts as inactive or inconclusive; also: nearly all actives have a fitted effect of over 50% in size)
Method in brief: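 PPARd-bla HEK293H cells (3000/well) got compound plus 300 nM L165041 agonist for 17 h at 37 C. Viability in the same wells came from CellTiter-Glo luminescence after 30 min at room temperature.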

[3] = qHTS assay to identify small molecule agonists of the farnesoid-X-receptor (FXR) signaling pathway - cell viability counter screen (AID 743218; active = well fitted curve in the direction sought with a large enough effect in the repeat runs; an effect the other way counts as inactive or inconclusive; also: nearly all actives have a fitted effect of over 45% in size)
Method in brief: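 Quantitative HTS counter screen measuring ATP-based viability via CellTiter-Glo luminescence in HEK 293T cells carrying a UAS-driven beta-lactamase reporter, after 16 h compound exposure at 37 C.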

[4] = qHTS assay to identify small molecule antagonists of the farnesoid-X-receptor (FXR) signaling pathway - cell viability counter screen (AID 743221; active = well fitted cell-killing curve with a large enough effect in the repeat runs, not every such curve was filed as active; also: nearly all actives have a fitted effect of over 50% in size)
Method in brief: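 CellTiter-Glo, 30 min RT, luminescence; same wells as the LiveBLAzer FRET read. Cells: FXR-UAS-bla HEK 293T. Treatment: compound with chenodeoxycholic acid 50 uM final, 16 h at 37 C.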

[5] = biological target: Vitamin D3 receptor (Homo sapiens) (UniProt P11473); test: qHTS assay to identify small molecule agonists of the vitamin D receptor (VDR) signaling pathway (AID 743222)
Method in brief: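 Tox21 cell reporter format: VDR-bla line, 16 h compound exposure in 5% CO2 at 37C, then fluorescence intensity after 2 h with LiveBLAzer B/G FRET substrate.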

[6] = qHTS assay to identify small molecule agonists of the vitamin D receptor (VDR) signaling pathway - cell viability counter screen (AID 743224; active = well fitted curve in the direction sought with a large enough effect in the repeat runs; an effect the other way counts as inactive or inconclusive; also: nearly all actives have a fitted effect of over 50% in size; also: potency is read from the fitted curve at half-maximal effect)
Method in brief: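 CellTiter-Glo viability readout on VDR-bla cells, measured after 16 h of compound treatment at 37C in the same wells.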

[7] = qHTS assay to identify small molecule antagonists of the vitamin D receptor (VDR) signaling pathway - cell viability counter screen (AID 743225; active = well fitted curve in the direction sought with a large enough effect in the repeat runs; an effect the other way counts as inactive or inconclusive; also: nearly all actives have a fitted effect of over 50% in size)
Method in brief: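 Cytotoxicity toward the VDR-bla HEK 293T line was scored by ATP-based CellTiter-Glo luminescence, read in the wells already used for the beta-lactamase readout after 16 h compound treatment under 3 nM 1-alpha,25-dihydroxyvitamin D3 stimulation.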

[8] = qHTS assay to identify small molecule agonists of the NFkB signaling pathway (AID 1159509; active = well fitted curve in the direction sought with a large enough effect in the signal ratio in the repeat runs, not every such curve was filed as active; the % refers to the signal ratio; also: series mostly up to about 61 µM)
Method in brief: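 Agonist activity was read as beta-lactamase-driven FRET change (460 and 530 nm emission, 405 nm excitation) following 1.5 hr substrate loading at room temperature. Beforehand, ME-180 NFkB-bla reporter cells were treated with compounds for 5 hr at 37 C.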

[9] = qHTS assay to identify small molecule agonists of the NFkB signaling pathway - cell viability counter screen (AID 1159515); also: series mostly up to about 61 µM; nearly all actives have a fitted effect of over 55% in size
Method in brief: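 Tox21 library compounds were tested for cytotoxicity against NFkB-bla ME-180 cells during a 5 hr exposure at 37 C. CellTiter-Glo luminescence served as the viability read-out.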

[10] = qHTS assay to identify small molecule agonists of the endoplasmic reticulum stress response signaling pathway - cell viability counter screen (AID 1159517)
Method in brief: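 Cpd-treated ESRE-bla HeLa (5 hr, 37 C) → LiveBLAzer 2 hr RT → CellTiter-Glo 30 min RT → luminescence.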

[11] = biological target: Nuclear receptor ROR-gamma (Homo sapiens) (UniProt P51449); test: qHTS assay to identify small molecule antagonists of the retinoid-related orphan receptor gamma (ROR-gamma) signaling pathway (AID 1159521; active = well fitted curve in the direction sought with a large enough effect in the repeat runs; an effect the other way counts as inactive or inconclusive; also: nearly all actives have a fitted effect of over 50% in size; also: potency is read from the fitted curve at half-maximal effect)
Method in brief: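 Readout: ONE-Glo luciferase luminescence, 30 min at room temperature. System: Tet-on RORγ CHO, RORE-LUC. Sequence: compound 2 h, doxycycline 1 uM final, 16 h at 37 C.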

[12] = qHTS assay to identify small molecule agonists of the AP-1 signaling pathway (AID 1159526)
[13] = biological target: Peroxisome proliferator-activated receptor delta (Homo sapiens) (UniProt Q03181); test: qHTS assay to identify small molecule antagonists of the peroxisome proliferator-activated receptor delta (PPARd) signaling pathway (AID 743215; active = well fitted inhibition curve with a large enough effect in the signal ratio in the repeat runs, not every such curve was filed as active; the % refers to the signal ratio;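 also: cells stimulated with agonist L165041 at 300 nM final during compound exposure; series mostly up to about 62 µM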)
Method in brief: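 Here, a reporter line (HEK293H, beta-lactamase under a UAS) measures PPARd signaling. Compounds are tested against agonist L165041 at 300 nM final concentration over 17 h at 37 C, with fluorescence read after substrate.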

[14] = biological target: Vitamin D3 receptor (Homo sapiens) (UniProt P11473); test: qHTS assay to identify small molecule antagonists of the vitamin D receptor (VDR) signaling pathway (AID 743223; active = well fitted inhibition curve with a large enough effect in the signal ratio in the repeat runs, not every such curve was filed as active; the % refers to the signal ratio)
Method in brief: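 After VDR-bla cells are plated and left 4 h at 37C, DMSO-dissolved compounds and 3 nM (final) calcitriol agonist are added. Incubation continues 16 h at 37C; FRET beta-lactamase substrate then develops 2 h at room temperature.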

[15] = qHTS assay to identify small molecule agonists of the endoplasmic reticulum stress response signaling pathway (AID 1159516; active = well fitted activation curve with a large enough effect in the signal ratio in the repeat runs, not every such curve was filed as active; the % refers to the signal ratio)
Method in brief: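 Fluorescence at 460 and 530 nm (405 nm excitation) reports beta-lactamase from an ER stress response element in HeLa cells treated 5 hr at 37 C.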

[16] = qHTS assay to identify small molecule antagonists of the retinoid-related orphan receptor gamma (ROR-gamma) signaling pathway - cell viability counter screen (AID 1159520; active = well fitted curve in the direction sought with a large enough effect in the repeat runs; an effect the other way counts as inactive or inconclusive; also: nearly all actives have a fitted effect of over 50% in size)
Method in brief: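 Tet-on ROR gamma CHO cells (1,000/well) were plated 4 hr, given compounds in DMSO for 2 hr at 37 C, then induced with 1 uM final doxycycline for 16 hr. Viability was read as ATP by CellTiter-Glo luminescence after 30 min.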

[17] = qHTS assay to identify small molecule agonists of the AP-1 signaling pathway - cell viability counter screen (AID 1159525); also: nearly all actives have a fitted effect of over 55% in size
Method in brief: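 Each titration point was normalised to DMSO and tetra n-octyl ammonium bromide controls. The read was Cell Titer Glo luminescence after 30 min at RT, following 5 h compound exposure of ME-180 AP-1-bla cells at 37 °C.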

[18] = qHTS assay to identify small molecule agonists of the peroxisome proliferator-activated receptor delta (PPARd) signaling pathway - cell viability counter screen (AID 743211; active = well fitted curve in the direction sought with a large enough effect in the repeat runs; an effect the other way counts as inactive or inconclusive; also: nearly all actives have a fitted effect of over 55% in size)
Method in brief: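 Multiplexed format: after the 2 h room-temperature LiveBLAzer B/G FRET step, CellTiter-Glo was added to the same wells. Luminescence after 30 min gave cell viability; compound exposure was 17 h at 37C.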

[19] = biological target: Bile acid receptor (Homo sapiens) (UniProt Q96RI1); test: qHTS assay to identify small molecule antagonists of the farnesoid-X-receptor (FXR) signaling pathway (AID 743217; active = well fitted inhibition curve with a large enough effect in the signal ratio in the repeat runs, not every such curve was filed as active; the % refers to the signal ratio)
Method in brief: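 Test compounds are pin-transferred onto FXR-bla HEK 293T cells, then chenodeoxycholic acid is added at 50 uM final. After 16 h at 37 °C, LiveBLAzer B/G substrate is applied for 2 h at room temperature and fluorescence read.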

[20] = biological target: Bile acid receptor (Homo sapiens) (UniProt Q96RI1); test: qHTS assay to identify small molecule agonists of the farnesoid-X-receptor (FXR) signaling pathway (AID 743220; active = well fitted activation curve with a large enough effect in the signal ratio in the repeat runs, not every such curve was filed as active; the % refers to the signal ratio)
Method in brief: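 FXR-UAS-bla HEK 293T cells carrying a UAS-driven beta-lactamase reporter were plated for 5 h at 37C/5% CO2, then exposed to DMSO-dissolved Tox21 10K compounds for 16 h at 37C. A LiveBLAzer B/G FRET substrate was loaded for 2 h at room temperature before fluorescence reading.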

Peroxisome proliferator-activated receptor delta (Homo sapiens), sequence (Q03181 whole entry, looked up): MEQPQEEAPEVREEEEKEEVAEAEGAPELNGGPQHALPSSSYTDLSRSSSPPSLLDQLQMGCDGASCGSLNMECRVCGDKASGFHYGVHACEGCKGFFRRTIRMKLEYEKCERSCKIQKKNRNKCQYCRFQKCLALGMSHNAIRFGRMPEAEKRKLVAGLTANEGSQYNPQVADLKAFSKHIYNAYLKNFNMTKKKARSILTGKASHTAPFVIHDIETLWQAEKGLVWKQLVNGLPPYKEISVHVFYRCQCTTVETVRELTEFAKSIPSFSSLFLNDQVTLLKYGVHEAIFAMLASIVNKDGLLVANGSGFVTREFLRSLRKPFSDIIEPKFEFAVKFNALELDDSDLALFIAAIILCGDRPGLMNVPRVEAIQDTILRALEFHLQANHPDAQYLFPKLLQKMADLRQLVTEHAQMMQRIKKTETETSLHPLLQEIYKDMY
Vitamin D3 receptor (Homo sapiens), sequence (P11473 whole entry, looked up): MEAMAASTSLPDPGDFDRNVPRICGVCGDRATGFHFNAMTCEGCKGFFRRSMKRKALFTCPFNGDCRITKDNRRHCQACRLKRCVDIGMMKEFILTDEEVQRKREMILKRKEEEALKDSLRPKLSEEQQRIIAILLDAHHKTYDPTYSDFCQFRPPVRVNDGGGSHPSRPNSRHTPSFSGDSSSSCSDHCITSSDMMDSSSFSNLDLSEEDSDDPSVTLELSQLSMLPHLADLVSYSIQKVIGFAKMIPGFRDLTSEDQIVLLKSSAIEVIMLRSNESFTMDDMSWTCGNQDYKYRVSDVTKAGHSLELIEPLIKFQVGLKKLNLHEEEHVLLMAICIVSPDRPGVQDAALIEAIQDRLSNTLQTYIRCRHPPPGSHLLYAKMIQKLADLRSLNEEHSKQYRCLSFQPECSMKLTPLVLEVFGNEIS
Bile acid receptor (Homo sapiens), sequence (Q96RI1 whole entry, looked up): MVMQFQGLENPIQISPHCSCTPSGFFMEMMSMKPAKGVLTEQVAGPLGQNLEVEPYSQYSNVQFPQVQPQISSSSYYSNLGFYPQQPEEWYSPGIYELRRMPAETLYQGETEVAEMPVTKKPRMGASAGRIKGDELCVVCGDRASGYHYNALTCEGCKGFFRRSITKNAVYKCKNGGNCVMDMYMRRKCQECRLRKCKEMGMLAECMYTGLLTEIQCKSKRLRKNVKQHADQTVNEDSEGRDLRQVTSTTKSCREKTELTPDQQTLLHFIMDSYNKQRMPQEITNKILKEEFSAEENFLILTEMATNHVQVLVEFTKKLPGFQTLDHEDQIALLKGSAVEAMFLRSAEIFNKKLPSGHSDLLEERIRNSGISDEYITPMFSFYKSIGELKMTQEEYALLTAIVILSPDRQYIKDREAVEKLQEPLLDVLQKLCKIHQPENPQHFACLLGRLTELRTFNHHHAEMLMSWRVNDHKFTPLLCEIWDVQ

SMILES	outcome [1]	Potency [2]	Potency [3]	Potency [4]	outcome [5]	Potency [6]	Potency [7]	outcome [8]	Potency [9]	Potency [10]	Potency [11]	outcome [12]	Potency [13]	outcome [14]	Potency [15]	Potency [16]	Potency [17]	Potency [18]	Potency [19]	outcome [20]
Nc1ncn([C@@H]2O[C@H](CO)[C@@H](O)[C@H]2O)c(=O)n1	inactive	inactive	inactive	inactive	inactive	inactive	inactive	inactive	inactive	inactive	1.72 µM (active) and 3.35 µM (active)	inactive	–	–	–	–	–	–	–	–
CN(C)CCN(Cc1cccs1)c1ccccn1	inactive	inactive	inactive	–	inactive	inactive	inactive	inactive	inactive	inactive	–	–	inactive	inactive	inactive	inactive	inactive	–	–	–
CC(CCC(=O)O)(c1ccc(O)cc1)c1ccc(O)cc1	inactive	inactive	inactive	inactive	inactive	inactive	inactive	inactive	inactive	inactive	inactive	inactive	inactive	inactive	inactive	–	inactive	inactive	inactive	inactive
Cc1ccc2c(n1)Oc1ccc(C(C)C(=O)OCC(=O)N(C)C)cc1C2 (stereo not drawn)	inactive	inactive	inactive	inactive	inactive	inactive	inactive	inactive	inactive	inactive	inactive	inactive	inactive	inactive	inactive	–	–	inactive	–	–
Cc1ccc(C)c(O)c1C	inactive	inactive	inactive	–	inactive	inactive	inactive	inactive	inactive	inactive	inactive	inactive	inactive	inactive	inactive	–	inactive	–	–	–
O=C1c2cccc(O)c2C(=O)c2c(O)cccc21	inactive	–	inactive	–	inactive	inactive	inactive	inactive	inactive	inactive	inactive	–	inactive	inactive	–	inactive	inactive	inactive	inactive	–
S=C(NC1CCCCC1)NC1CCCCC1	inactive	–	inactive	inactive	inactive	24.5 µM (active)	inactive	inactive	inactive	inactive	48.6 µM (active)	–	–	inactive	–	inactive	–	–	–	–
